What was measured:
Assay in all cases: DAPPL (digital affinity profiling via proximity ligation, sequencing); 10 mM Tris-HCl pH 7.5, 50 mM NaCl, 1 mM DTT, 4% glycerol, room temperature, 30 min; GST-TFs on glutathione beads, 16-mer random dsDNA library, 0.1% formaldehyde crosslink after washing; high values mean tight binding
Settings in all cases: protein: recombinant; tags: N-terminal GST; dsDNA, one strand shown
FLI1 = molecular target: T1, FLI1 (Homo sapiens, UniProt Q01543 1-452)
T1 sequence: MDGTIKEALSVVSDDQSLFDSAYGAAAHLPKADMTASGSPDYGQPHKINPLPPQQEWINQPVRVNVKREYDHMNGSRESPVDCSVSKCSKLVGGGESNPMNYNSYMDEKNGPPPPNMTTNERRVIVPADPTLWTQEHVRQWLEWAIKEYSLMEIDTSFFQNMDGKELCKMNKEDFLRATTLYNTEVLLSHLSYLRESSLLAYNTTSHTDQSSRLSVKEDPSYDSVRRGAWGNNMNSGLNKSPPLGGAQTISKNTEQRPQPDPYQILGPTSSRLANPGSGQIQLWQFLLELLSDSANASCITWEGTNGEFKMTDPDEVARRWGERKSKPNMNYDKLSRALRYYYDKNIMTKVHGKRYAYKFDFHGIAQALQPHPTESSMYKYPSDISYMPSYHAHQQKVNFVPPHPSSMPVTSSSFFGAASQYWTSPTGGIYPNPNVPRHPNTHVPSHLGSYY
In short: (§1)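 Human transcription factors carrying a GST fusion were produced in yeast, bound to glutathione beads, tagged with DNA barcodes and pooled together with a tag-only sample. Each pool was held with 200 nmole of a random double-stranded 16-mer DNA library in Tris/NaCl/DTT/glycerol buffer for 30 min at room temperature, then washed, crosslinked in 0.1% formaldehyde, proximity-ligated with BsaI/T4 ligase (1 h, 37 °C), PCR-amplified and sequenced on an Illumina NextSeq500. Binding signal is the read frequency of each hexamer for a given factor divided by its frequency in the tag-only sample.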

ELK1 = molecular target: T2, ELK1 (Homo sapiens, UniProt P19419 1-428)
T2 sequence: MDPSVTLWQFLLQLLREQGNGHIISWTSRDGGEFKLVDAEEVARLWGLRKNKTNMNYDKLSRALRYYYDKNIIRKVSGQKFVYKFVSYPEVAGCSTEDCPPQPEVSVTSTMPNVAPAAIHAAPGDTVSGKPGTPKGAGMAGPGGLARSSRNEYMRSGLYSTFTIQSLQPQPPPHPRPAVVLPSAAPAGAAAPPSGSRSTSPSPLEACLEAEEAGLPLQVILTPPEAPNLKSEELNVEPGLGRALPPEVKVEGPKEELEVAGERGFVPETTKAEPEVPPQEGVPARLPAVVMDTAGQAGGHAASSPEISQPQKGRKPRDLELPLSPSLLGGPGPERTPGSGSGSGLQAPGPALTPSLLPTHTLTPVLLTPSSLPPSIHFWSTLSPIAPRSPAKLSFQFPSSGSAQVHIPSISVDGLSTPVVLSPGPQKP
In short: as §1

GABPA = molecular target: T3, GABPA (Homo sapiens, UniProt Q06546 1-454)
T3 sequence: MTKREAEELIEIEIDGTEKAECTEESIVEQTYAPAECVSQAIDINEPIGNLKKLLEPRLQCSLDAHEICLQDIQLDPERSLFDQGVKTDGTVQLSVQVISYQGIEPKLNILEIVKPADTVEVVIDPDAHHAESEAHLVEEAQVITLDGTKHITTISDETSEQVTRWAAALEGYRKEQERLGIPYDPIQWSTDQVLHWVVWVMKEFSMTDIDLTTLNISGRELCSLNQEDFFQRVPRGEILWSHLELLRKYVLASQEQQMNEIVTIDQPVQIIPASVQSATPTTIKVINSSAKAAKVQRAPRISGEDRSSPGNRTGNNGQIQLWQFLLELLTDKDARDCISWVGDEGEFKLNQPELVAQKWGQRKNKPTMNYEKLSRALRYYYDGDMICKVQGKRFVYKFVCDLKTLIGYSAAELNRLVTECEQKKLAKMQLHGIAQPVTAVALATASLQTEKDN
In short: as §1

ERG = molecular target: T4, ERG (Homo sapiens, UniProt P11308 1-479)
T4 sequence: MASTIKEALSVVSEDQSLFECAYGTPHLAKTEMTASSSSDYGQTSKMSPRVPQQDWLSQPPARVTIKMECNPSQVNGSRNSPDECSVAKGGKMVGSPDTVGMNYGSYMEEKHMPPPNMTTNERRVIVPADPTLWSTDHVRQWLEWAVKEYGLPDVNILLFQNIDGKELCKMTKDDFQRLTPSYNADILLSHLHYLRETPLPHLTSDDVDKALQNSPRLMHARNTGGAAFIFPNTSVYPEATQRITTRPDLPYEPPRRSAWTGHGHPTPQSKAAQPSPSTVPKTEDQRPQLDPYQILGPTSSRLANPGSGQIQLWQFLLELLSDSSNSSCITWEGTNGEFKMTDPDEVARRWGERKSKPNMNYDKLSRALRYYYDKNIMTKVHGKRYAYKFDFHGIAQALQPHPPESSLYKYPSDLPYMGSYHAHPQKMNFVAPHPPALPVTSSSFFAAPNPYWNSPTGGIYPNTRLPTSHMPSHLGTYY
In short: as §1

ELF1 = ELF1 (Homo sapiens, UniProt P32519 1-619)
In short: as §1

EHF = molecular target: T5, EHF (Homo sapiens, UniProt Q9NZC4 1-300)
T5 sequence: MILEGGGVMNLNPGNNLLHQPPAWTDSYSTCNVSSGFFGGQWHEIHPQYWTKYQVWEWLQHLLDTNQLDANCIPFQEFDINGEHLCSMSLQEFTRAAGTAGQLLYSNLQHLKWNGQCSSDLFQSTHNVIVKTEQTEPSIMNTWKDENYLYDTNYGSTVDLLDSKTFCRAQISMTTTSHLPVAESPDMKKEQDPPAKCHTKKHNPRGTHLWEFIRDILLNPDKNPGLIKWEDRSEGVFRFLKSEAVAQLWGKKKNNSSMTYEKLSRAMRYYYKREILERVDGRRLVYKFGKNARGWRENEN
In short: as §1

SPI1 = SPI1 (Homo sapiens, UniProt P17947 1-270)
In short: as §1

SPIB = SPIB (Homo sapiens, UniProt Q01892 1-262)
In short: as §1

ELK3 = molecular target: T6, ELK3 (Homo sapiens, UniProt P41970 1-407)
T6 sequence: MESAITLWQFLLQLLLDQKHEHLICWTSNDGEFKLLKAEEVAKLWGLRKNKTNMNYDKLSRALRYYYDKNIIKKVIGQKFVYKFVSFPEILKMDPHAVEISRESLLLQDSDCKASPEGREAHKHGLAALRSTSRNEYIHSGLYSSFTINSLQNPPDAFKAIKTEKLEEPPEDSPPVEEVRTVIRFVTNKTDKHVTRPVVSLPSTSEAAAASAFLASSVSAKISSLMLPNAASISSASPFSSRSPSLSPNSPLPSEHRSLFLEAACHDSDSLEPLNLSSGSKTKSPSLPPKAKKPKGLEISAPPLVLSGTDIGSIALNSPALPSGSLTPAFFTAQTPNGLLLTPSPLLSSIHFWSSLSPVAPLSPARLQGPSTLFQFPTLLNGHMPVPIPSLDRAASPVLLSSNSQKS
In short: as §1

Sequence of ELF1 (P32519 whole entry): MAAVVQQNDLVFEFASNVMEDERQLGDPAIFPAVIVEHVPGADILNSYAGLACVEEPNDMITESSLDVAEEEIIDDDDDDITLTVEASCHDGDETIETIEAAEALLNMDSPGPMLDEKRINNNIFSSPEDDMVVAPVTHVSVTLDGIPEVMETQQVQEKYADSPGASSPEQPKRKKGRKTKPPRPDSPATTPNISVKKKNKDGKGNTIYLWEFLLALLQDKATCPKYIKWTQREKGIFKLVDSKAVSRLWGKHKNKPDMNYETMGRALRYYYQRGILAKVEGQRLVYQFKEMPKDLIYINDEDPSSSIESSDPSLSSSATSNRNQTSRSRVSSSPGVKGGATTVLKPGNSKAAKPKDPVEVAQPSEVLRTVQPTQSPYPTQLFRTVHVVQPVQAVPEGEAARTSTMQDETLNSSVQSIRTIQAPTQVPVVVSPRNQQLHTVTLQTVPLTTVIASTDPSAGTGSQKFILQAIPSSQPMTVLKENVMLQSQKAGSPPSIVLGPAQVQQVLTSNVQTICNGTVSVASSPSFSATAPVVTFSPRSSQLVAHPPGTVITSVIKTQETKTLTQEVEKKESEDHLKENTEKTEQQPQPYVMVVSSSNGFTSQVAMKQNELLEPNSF
Sequence of SPIB (Q01892 whole entry): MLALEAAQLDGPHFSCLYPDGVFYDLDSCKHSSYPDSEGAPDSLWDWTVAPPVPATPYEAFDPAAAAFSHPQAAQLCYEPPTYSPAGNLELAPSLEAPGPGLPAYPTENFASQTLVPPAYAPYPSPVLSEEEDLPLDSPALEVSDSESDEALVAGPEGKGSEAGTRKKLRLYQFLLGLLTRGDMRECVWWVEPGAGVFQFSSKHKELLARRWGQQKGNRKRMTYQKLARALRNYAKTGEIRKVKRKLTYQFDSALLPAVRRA

With GCCTCC the binding signal (FLI1) was 1.29 fold enrichment (6-mer frequency, TF over GST control), the binding signal (ELK1) was 1.34 fold enrichment (6-mer frequency, TF over GST control) and the binding signal (GABPA) was 1.23 fold enrichment (6-mer frequency, TF over GST control). The binding signal (ERG) was 1.33 fold enrichment (6-mer frequency, TF over GST control), the binding signal (ELF1) was 1.27 fold enrichment (6-mer frequency, TF over GST control) and the binding signal (EHF) was 1.31 fold enrichment (6-mer frequency, TF over GST control). The binding signal (SPI1) was 1.38 fold enrichment (6-mer frequency, TF over GST control), the binding signal (SPIB) was 1.29 fold enrichment (6-mer frequency, TF over GST control) and the binding signal (ELK3) was 1.33 fold enrichment (6-mer frequency, TF over GST control).

With TACAGG the binding signal (FLI1) was 1.32 fold enrichment (6-mer frequency, TF over GST control), the binding signal (ELK1) was 1.16 fold enrichment (6-mer frequency, TF over GST control) and the binding signal (GABPA) was 1.21 fold enrichment (6-mer frequency, TF over GST control). For the same sequence, the binding signal (ERG) was 1.22 fold enrichment (6-mer frequency, TF over GST control), the binding signal (ELF1) was 1.13 fold enrichment (6-mer frequency, TF over GST control) and the binding signal (EHF) was 1.17 fold enrichment (6-mer frequency, TF over GST control). The binding signal (SPI1) was 1.12 fold enrichment (6-mer frequency, TF over GST control), the binding signal (SPIB) was 1.2 fold enrichment (6-mer frequency, TF over GST control) and the binding signal (ELK3) was 1.03 fold enrichment (6-mer frequency, TF over GST control).

With ATATGG the binding signal (FLI1) was 1.13 fold enrichment (6-mer frequency, TF over GST control), the binding signal (ELK1) was 1.31 fold enrichment (6-mer frequency, TF over GST control) and the binding signal (GABPA) was 1.28 fold enrichment (6-mer frequency, TF over GST control). For the same sequence, the binding signal (ERG) was 1.36 fold enrichment (6-mer frequency, TF over GST control), the binding signal (ELF1) was 1.26 fold enrichment (6-mer frequency, TF over GST control) and the binding signal (EHF) was 1.27 fold enrichment (6-mer frequency, TF over GST control). For the same sequence, the binding signal (SPI1) was 1.17 fold enrichment (6-mer frequency, TF over GST control), the binding signal (SPIB) was 1.24 fold enrichment (6-mer frequency, TF over GST control) and the binding signal (ELK3) was 1.25 fold enrichment (6-mer frequency, TF over GST control).

For TAACCA, the binding signal (FLI1) was 1.12 fold enrichment (6-mer frequency, TF over GST control), the binding signal (ELK1) was 1.12 fold enrichment (6-mer frequency, TF over GST control) and the binding signal (GABPA) was 1.08 fold enrichment (6-mer frequency, TF over GST control). The binding signal (ERG) was 1.12 fold enrichment (6-mer frequency, TF over GST control), the binding signal (ELF1) was 1.11 fold enrichment (6-mer frequency, TF over GST control) and the binding signal (EHF) was 1.15 fold enrichment (6-mer frequency, TF over GST control). For the same sequence, the binding signal (SPI1) was 1.06 fold enrichment (6-mer frequency, TF over GST control), the binding signal (SPIB) was 1.11 fold enrichment (6-mer frequency, TF over GST control) and the binding signal (ELK3) was 1.16 fold enrichment (6-mer frequency, TF over GST control).

AAGCTA was tested, and the binding signal (FLI1) was 1.16 fold enrichment (6-mer frequency, TF over GST control), the binding signal (ELK1) was 1.13 fold enrichment (6-mer frequency, TF over GST control) and the binding signal (GABPA) was 1.08 fold enrichment (6-mer frequency, TF over GST control). The binding signal (ERG) was 1.13 fold enrichment (6-mer frequency, TF over GST control), the binding signal (ELF1) was 1.11 fold enrichment (6-mer frequency, TF over GST control) and the binding signal (EHF) was 1.19 fold enrichment (6-mer frequency, TF over GST control). For the same sequence, the binding signal (SPI1) was 1.04 fold enrichment (6-mer frequency, TF over GST control), the binding signal (SPIB) was 1.2 fold enrichment (6-mer frequency, TF over GST control) and the binding signal (ELK3) was 1.21 fold enrichment (6-mer frequency, TF over GST control).

For CGTTAT, the binding signal (FLI1) was 1.14 fold enrichment (6-mer frequency, TF over GST control), the binding signal (ELK1) was 1.11 fold enrichment (6-mer frequency, TF over GST control) and the binding signal (GABPA) was 1.11 fold enrichment (6-mer frequency, TF over GST control). For the same sequence, the binding signal (ERG) was 1.1 fold enrichment (6-mer frequency, TF over GST control), the binding signal (ELF1) was 1.17 fold enrichment (6-mer frequency, TF over GST control) and the binding signal (EHF) was 1.07 fold enrichment (6-mer frequency, TF over GST control). For the same sequence, the binding signal (SPI1) was 1.11 fold enrichment (6-mer frequency, TF over GST control), the binding signal (SPIB) was 1.16 fold enrichment (6-mer frequency, TF over GST control) and the binding signal (ELK3) was 1.26 fold enrichment (6-mer frequency, TF over GST control).

In the case of GTACAA, the binding signal (FLI1) is reported as 1.05 fold enrichment (6-mer frequency, TF over GST control), the binding signal (ELK1) is reported as 1.08 fold enrichment (6-mer frequency, TF over GST control) and the binding signal (GABPA) is reported as 1.01 fold enrichment (6-mer frequency, TF over GST control). For the same sequence, the binding signal (ERG) was 1.11 fold enrichment (6-mer frequency, TF over GST control), the binding signal (ELF1) was 1.11 fold enrichment (6-mer frequency, TF over GST control) and the binding signal (EHF) was 1.26 fold enrichment (6-mer frequency, TF over GST control). For the same sequence, the binding signal (SPI1) was 1.06 fold enrichment (6-mer frequency, TF over GST control), the binding signal (SPIB) was 1.04 fold enrichment (6-mer frequency, TF over GST control) and the binding signal (ELK3) was 1.02 fold enrichment (6-mer frequency, TF over GST control).

Source: article PMC7862700, “An all-to-all approach to the identification of sequence-specific readers for epigenetic DNA modifications on cytosine”
